# Data taken from PubChem BioAssay (Tox21).
# Inconclusive results are not listed. Where a call stands in place of a potency, no number is given. The source made the active and inactive calls. The call rests on the fitted dose curve; in most records, active means well fitted curve in the direction sought with a large enough effect in the repeat runs; inconclusive means weak or mixed curves; inactive means no such curve, though single readings can be large; an effect the other way counts as inactive or inconclusive.
# Experiment: A CellTox Green Cytotoxicity Assay to monitor cytotoxicity in HEK293 cells - 0 hour (AID 1224869)
# Conditions: CellTox Green fluorescence; series mostly up to 76.8 µM
# Outline: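 Read-out: fluorescence of a cell-impermeant cyanine dye staining DNA of dead cells, proportional to cytotoxicity. HEK293, 600 cells/well with reagent, compound (23 nL DMSO) added after 5 h; reads at 0, 8, 16, 24, 32, 40 h.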
# Further: nearly all actives have a fitted effect of over 50% in size.
row,SMILES,Potency
1,Cc1ccc(C)c(S(=O)(=O)O)c1,inactive
2,C=C(C)CC(C)(C)C,inactive
3,CN1Cc2c(N)cccc2C(c2ccccc2)C1 (stereo unspecified),inactive
4,CCOC(=O)CC(=O)OCC,inactive
5,O=c1c(O)c(-c2ccc(O)c(O)c2)oc2cc(O)cc(O)c12,inactive
6,Nc1cccc(N)n1,inactive
7,Nc1nc(N)c2nc(-c3ccccc3)c(N)nc2n1,inactive
8,OCC(O)CS (stereo unspecified),inactive
9,CC(=O)c1nccs1,inactive
10,Cc1ncc(CO)c(CO)c1O,inactive
11,C[Si](C)(C)N[Si](C)(C)C,inactive
12,CC/C=C(\C(=O)N[C@@H]1C(=O)N2C(C(=O)OCOC(=O)C(C)(C)C)=C(COC(N)=O)CS[C@H]12)c1csc(N)n1,inactive
13,CCOC(=O)c1ccc(O)cc1,inactive
14,Cc1nnc(NS(=O)(=O)c2ccc(N)cc2)s1,inactive
15,O=C(NCC1CCCCN1)c1cc(OCC(F)(F)F)ccc1OCC(F)(F)F (stereo unspecified),inactive
16,CC/C(C)=N/O,inactive
17,CC(=O)OC/C=C(\C)CCC=C(C)C,inactive
18,O=c1n(CCCN2CCN(c3cccc(Cl)c3)CC2)nc2ccccn12,inactive
19,Clc1cccc(Cl)c1NC1=NCCN1,inactive

row,SMILES,Potency
1,N[C@@H](Cc1cc(I)c(Oc2ccc(O)c(I)c2)c(I)c1)C(=O)O,inactive
2,OC1CCCCC1,inactive
3,CCCCCCCCC(=O)O,inactive
4,CC(O)CNCC(C)O (stereo unspecified),inactive
5,c1cnc2c(c1)ccc1cccnc12,inactive
6,CC(C)(C)NC[C@H](O)COc1nsnc1N1CCOCC1,inactive
7,CC(C)=CCC/C(C)=C/C=O,inactive
8,CCN(CC)CCNC(=O)c1ccc(N)cc1,inactive
9,O=C(O)C1=NN(c2ccc(S(=O)(=O)O)cc2)C(=O)C1,inactive
10,CCn1cc(C(=O)O)c(=O)c2cc3c(cc21)OCO3,inactive
11,COc1ccc(N)c(OC)c1,inactive
12,CCCCC(=O)O,inactive
13,O=C(c1ccccc1)c1ccc(O)c(O)c1O,inactive
14,O=C1C(N(CO)C(=O)NCO)N(CO)C(=O)N1CO (stereo unspecified),inactive
15,CC(CN1c2ccccc2Sc2ccccc21)N(C)C (stereo unspecified),inactive
16,Cc1ccccc1C=O,inactive
17,C=C(CC(=O)O)C(=O)O,inactive
18,CC[N+](CC)(CC(=O)Nc1c(C)cccc1C)Cc1ccccc1,inactive
19,NC(=O)c1ncn([C@@H]2O[C@H](CO)[C@@H](O)[C@H]2O)n1,inactive

# Experiment: qHTS RealTime-Glo MT Cell Viability Assay in HepG2 cells - 40 hour (AID 1224870)
# Conditions: RealTime-Glo luminescence; series mostly up to 76.8 µM
# Outline: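 HepG2 cells (600/well) mixed with RealTime-Glo MT reagent, settled 5 h at 37 C/5% CO2 before compound addition. Nonlytic NanoLuc luminescence from viable-cell prosubstrate reduction read repeatedly during 40 h treatment at 37 C.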
row,SMILES,Potency
1,Cc1ccc(C)c(S(=O)(=O)O)c1,inactive
2,C=C(C)CC(C)(C)C,inactive
3,CN1Cc2c(N)cccc2C(c2ccccc2)C1 (stereo unspecified),inactive
4,CCOC(=O)CC(=O)OCC,inactive
5,O=c1c(O)c(-c2ccc(O)c(O)c2)oc2cc(O)cc(O)c12,inactive
6,Nc1cccc(N)n1,inactive
7,Nc1nc(N)c2nc(-c3ccccc3)c(N)nc2n1,inactive
8,OCC(O)CS (stereo unspecified),inactive
9,CC(=O)c1nccs1,inactive
10,Cc1ncc(CO)c(CO)c1O,inactive
11,C[Si](C)(C)N[Si](C)(C)C,inactive
12,CC/C=C(\C(=O)N[C@@H]1C(=O)N2C(C(=O)OCOC(=O)C(C)(C)C)=C(COC(N)=O)CS[C@H]12)c1csc(N)n1,inactive
13,CCOC(=O)c1ccc(O)cc1,inactive
14,Cc1nnc(NS(=O)(=O)c2ccc(N)cc2)s1,inactive
15,O=C(NCC1CCCCN1)c1cc(OCC(F)(F)F)ccc1OCC(F)(F)F (stereo unspecified),inactive
16,CC/C(C)=N/O,inactive
17,CC(=O)OC/C=C(\C)CCC=C(C)C,inactive
18,O=c1n(CCCN2CCN(c3cccc(Cl)c3)CC2)nc2ccccn12,inactive
19,Clc1cccc(Cl)c1NC1=NCCN1,inactive

row,SMILES,Potency
1,N[C@@H](Cc1cc(I)c(Oc2ccc(O)c(I)c2)c(I)c1)C(=O)O,inactive
2,OC1CCCCC1,inactive
3,CCCCCCCCC(=O)O,inactive
4,CC(O)CNCC(C)O (stereo unspecified),inactive
5,c1cnc2c(c1)ccc1cccnc12,inactive
6,CC(C)(C)NC[C@H](O)COc1nsnc1N1CCOCC1,inactive
7,CC(C)=CCC/C(C)=C/C=O,inactive
8,CCN(CC)CCNC(=O)c1ccc(N)cc1,inactive
9,O=C(O)C1=NN(c2ccc(S(=O)(=O)O)cc2)C(=O)C1,inactive
10,CCn1cc(C(=O)O)c(=O)c2cc3c(cc21)OCO3,inactive
11,COc1ccc(N)c(OC)c1,inactive
12,CCCCC(=O)O,inactive
13,O=C(c1ccccc1)c1ccc(O)c(O)c1O,inactive
14,O=C1C(N(CO)C(=O)NCO)N(CO)C(=O)N1CO (stereo unspecified),inactive
15,CC(CN1c2ccccc2Sc2ccccc21)N(C)C (stereo unspecified),inactive
16,Cc1ccccc1C=O,inactive
17,C=C(CC(=O)O)C(=O)O,inactive
18,CC[N+](CC)(CC(=O)Nc1c(C)cccc1C)Cc1ccccc1,inactive
19,NC(=O)c1ncn([C@@H]2O[C@H](CO)[C@@H](O)[C@H]2O)n1,inactive
